Experiment [1] has as its target T1, Tyrosine-protein kinase ITK/TSK (Homo sapiens) (UniProt Q08881).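 Also: values are mean percent inhibition of ITK from the GSK PKIS screen.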
T1 sequence (whole entry): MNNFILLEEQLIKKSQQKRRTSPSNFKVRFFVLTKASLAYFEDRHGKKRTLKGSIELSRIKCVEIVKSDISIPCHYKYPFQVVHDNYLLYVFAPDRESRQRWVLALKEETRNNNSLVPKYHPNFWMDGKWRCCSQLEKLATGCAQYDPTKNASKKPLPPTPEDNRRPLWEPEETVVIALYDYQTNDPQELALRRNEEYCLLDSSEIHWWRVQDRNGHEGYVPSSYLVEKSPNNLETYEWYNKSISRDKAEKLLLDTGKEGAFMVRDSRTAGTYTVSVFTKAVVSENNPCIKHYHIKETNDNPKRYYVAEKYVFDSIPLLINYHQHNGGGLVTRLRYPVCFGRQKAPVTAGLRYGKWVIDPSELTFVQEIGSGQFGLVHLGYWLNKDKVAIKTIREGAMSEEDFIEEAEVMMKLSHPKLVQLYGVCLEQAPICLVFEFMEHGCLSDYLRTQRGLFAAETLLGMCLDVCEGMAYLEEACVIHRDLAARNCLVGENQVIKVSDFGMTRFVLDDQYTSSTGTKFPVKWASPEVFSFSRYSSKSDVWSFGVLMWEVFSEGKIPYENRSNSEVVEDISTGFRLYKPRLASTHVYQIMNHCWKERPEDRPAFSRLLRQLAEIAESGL
Conditions: at 1 µM.

Experiment [2] deals with Tyrosine-protein kinase JAK1 (Homo sapiens) (UniProt P23458). Conditions: at 0.1 µM.
Chain of Tyrosine-protein kinase JAK1 (Homo sapiens) (P23458 whole entry): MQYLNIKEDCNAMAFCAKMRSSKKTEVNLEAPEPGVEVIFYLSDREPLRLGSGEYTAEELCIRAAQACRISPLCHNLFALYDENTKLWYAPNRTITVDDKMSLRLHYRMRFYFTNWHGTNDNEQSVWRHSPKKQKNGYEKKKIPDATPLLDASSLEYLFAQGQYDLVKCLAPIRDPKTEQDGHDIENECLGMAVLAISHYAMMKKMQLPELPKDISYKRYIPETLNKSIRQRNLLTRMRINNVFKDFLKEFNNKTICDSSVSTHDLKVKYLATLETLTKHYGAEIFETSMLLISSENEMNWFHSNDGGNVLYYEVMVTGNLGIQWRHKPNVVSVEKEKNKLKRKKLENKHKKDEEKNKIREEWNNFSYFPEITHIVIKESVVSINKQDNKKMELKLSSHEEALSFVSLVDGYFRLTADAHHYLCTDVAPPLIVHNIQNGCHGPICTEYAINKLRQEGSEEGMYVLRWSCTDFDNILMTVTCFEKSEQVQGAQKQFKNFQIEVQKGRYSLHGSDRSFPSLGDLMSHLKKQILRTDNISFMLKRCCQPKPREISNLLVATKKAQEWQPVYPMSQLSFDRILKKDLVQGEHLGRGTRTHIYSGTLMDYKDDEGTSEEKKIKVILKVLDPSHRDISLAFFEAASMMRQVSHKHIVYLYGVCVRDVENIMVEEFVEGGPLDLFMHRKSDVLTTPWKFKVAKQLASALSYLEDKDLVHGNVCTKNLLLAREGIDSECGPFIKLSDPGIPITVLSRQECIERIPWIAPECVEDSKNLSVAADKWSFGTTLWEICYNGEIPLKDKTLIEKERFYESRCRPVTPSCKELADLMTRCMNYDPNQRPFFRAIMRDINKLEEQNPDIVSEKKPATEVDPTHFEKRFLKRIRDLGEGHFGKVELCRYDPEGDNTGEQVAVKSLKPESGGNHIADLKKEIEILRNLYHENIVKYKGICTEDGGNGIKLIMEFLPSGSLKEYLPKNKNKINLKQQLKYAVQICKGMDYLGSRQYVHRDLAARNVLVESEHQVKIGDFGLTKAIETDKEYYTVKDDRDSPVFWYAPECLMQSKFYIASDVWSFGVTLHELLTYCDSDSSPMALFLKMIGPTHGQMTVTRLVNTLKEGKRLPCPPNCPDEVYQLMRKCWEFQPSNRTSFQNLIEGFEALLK
For experiment [3] the target is unchanged. The settings on record: at 1 µM.
For experiment [4], the target named is Tyrosine-protein kinase JAK2 (Homo sapiens) (UniProt O60674). The settings on record: at 0.1 µM.
Chain of Tyrosine-protein kinase JAK2 (Homo sapiens) (O60674 whole entry): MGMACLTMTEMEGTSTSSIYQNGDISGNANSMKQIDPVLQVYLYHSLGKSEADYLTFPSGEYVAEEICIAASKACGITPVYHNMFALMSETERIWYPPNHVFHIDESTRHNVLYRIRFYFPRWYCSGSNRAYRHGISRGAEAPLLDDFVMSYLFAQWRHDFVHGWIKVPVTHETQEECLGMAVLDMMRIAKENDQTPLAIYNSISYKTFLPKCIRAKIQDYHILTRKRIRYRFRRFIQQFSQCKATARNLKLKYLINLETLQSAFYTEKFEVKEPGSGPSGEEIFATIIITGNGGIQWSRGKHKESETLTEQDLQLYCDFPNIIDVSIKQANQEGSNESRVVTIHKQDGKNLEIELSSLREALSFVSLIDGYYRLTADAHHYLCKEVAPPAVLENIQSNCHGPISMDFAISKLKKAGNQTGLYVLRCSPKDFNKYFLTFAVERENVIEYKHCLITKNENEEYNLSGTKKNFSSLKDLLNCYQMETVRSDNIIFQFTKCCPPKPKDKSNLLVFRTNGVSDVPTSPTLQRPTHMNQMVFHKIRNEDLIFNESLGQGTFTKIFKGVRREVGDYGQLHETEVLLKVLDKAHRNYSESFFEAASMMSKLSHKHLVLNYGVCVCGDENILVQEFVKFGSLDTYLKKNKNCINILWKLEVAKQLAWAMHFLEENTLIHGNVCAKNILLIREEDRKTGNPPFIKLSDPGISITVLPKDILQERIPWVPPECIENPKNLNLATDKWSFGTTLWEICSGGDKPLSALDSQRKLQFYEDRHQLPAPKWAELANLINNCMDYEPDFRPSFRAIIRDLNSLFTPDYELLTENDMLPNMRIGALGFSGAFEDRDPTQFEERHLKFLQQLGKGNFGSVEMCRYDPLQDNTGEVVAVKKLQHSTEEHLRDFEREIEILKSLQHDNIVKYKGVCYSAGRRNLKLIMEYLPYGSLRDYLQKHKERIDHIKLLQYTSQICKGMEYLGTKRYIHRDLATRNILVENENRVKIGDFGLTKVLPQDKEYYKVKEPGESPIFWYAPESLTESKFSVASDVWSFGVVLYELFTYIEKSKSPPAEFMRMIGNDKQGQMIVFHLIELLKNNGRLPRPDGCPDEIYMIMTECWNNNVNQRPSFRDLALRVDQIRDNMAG
The target is the same in experiment [5]. The settings on record: at 1 µM.
Experiment [6] concerns the target T2, Tyrosine-protein kinase JAK3 (Homo sapiens) (UniProt P52333).
T2 sequence (whole entry): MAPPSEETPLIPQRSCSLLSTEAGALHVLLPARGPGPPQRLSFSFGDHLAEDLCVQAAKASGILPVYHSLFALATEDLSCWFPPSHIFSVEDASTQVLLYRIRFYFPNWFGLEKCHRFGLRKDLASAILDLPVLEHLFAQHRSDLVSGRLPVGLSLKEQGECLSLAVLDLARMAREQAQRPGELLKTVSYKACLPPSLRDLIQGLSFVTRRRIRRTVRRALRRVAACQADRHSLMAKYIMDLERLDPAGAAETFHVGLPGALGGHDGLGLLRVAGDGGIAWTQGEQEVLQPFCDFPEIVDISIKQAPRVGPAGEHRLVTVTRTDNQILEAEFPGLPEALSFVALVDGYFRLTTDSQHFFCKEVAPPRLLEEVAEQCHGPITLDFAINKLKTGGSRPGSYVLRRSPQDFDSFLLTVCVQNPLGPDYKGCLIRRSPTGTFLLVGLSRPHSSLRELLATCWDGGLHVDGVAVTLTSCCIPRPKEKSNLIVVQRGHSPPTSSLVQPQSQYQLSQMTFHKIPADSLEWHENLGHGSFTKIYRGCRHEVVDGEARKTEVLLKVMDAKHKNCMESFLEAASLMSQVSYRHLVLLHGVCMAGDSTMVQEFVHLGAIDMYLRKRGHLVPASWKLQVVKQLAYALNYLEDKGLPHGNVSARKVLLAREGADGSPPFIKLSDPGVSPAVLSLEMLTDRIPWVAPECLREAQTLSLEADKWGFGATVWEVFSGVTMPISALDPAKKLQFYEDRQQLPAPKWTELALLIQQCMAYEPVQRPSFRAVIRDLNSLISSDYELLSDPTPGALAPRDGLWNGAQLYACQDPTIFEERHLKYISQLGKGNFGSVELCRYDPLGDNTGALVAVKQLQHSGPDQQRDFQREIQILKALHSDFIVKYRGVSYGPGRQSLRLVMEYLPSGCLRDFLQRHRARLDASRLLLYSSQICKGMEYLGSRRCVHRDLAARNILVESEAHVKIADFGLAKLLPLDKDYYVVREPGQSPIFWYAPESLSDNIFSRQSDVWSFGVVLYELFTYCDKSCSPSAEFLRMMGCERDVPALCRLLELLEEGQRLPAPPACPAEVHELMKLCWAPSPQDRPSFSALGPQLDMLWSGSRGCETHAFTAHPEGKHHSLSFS
The settings on record: at 0.1 µM.

Experiment [7] deals with T2, Tyrosine-protein kinase JAK3 (Homo sapiens). Conditions: at 1 µM.
The target of experiment [8] is Vascular endothelial growth factor receptor 2 (Homo sapiens) (UniProt P35968). The settings on record: at 0.1 µM.
For experiment [9] the target is unchanged. Conditions: at 1 µM.
Experiment [10] addresses Mast/stem cell growth factor receptor Kit (Homo sapiens) (UniProt P10721). The settings on record: at 0.1 µM.
Experiment [11] has the same target. The settings on record: at 1 µM.
The test system of experiment [12] is Mast/stem cell growth factor receptor Kit (Homo sapiens), P10721 [D816V]. Conditions: at 0.1 µM.
Chain of Mast/stem cell growth factor receptor Kit (Homo sapiens), P10721 [D816V] (P10721 whole entry D816V): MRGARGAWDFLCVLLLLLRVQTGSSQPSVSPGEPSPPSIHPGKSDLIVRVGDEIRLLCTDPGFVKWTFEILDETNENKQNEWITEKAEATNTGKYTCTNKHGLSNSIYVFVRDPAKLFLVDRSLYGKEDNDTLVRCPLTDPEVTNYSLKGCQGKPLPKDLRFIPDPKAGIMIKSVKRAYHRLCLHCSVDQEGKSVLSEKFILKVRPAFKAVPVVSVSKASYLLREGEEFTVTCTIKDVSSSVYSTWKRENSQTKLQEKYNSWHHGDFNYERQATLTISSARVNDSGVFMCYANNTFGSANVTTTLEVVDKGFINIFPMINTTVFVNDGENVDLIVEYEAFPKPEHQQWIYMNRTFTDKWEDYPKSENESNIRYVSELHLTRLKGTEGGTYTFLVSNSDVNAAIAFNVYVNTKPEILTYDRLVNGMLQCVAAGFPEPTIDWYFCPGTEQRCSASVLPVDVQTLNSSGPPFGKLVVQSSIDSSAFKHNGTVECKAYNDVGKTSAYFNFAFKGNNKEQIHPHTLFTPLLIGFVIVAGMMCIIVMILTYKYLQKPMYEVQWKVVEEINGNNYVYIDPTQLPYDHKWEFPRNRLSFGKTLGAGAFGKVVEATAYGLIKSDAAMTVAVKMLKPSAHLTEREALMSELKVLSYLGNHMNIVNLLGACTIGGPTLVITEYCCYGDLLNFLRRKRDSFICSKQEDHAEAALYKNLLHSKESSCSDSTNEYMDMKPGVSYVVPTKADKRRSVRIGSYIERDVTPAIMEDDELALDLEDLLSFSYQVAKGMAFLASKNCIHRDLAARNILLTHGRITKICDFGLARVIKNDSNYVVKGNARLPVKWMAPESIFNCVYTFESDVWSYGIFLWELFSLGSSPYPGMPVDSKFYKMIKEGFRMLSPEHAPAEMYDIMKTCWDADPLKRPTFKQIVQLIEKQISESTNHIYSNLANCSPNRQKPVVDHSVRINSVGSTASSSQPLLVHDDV
The test system is the same in experiment [13]. Conditions: at 1 µM.
The test system of experiment [14] is Mast/stem cell growth factor receptor Kit (Homo sapiens), P10721 [T670I]. The settings on record: at 0.1 µM.
Chain of Mast/stem cell growth factor receptor Kit (Homo sapiens), P10721 [T670I] (P10721 whole entry T670I): as the sequence (P10721 whole entry D816V) above, with T670I, V816D counted along it
Experiment [15] has the same test system. The settings on record: at 1 µM.
Experiment [16] has as its system Mast/stem cell growth factor receptor Kit (Homo sapiens), P10721 [V560G]. The settings on record: at 0.1 µM.
Experiment [17] shares this test system. Conditions: at 1 µM.
The target in experiment [18] is Tyrosine-protein kinase Lck (Homo sapiens) (UniProt P06239). The settings on record: at 0.1 µM.
Chain of Tyrosine-protein kinase Lck (Homo sapiens) (P06239 2-509 limits assumed): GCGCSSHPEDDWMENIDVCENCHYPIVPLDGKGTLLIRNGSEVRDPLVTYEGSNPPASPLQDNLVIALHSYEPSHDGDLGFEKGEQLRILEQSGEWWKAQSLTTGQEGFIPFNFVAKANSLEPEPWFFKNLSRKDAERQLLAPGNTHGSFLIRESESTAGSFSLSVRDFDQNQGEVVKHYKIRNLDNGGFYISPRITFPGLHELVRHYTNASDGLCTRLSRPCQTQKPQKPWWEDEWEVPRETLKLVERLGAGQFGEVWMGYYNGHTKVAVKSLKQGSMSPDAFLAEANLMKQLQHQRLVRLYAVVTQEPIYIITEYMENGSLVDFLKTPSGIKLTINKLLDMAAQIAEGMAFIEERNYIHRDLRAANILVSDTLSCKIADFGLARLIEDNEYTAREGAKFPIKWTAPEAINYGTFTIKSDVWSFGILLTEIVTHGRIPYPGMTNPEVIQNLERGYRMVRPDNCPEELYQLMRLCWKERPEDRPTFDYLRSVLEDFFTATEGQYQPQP
Experiment [19] shares this target. Conditions: at 1 µM.
Experiment [20] concerns the target Leukocyte tyrosine kinase receptor (Homo sapiens) (UniProt P29376). The settings on record: at 0.1 µM.

Values joined by “and” are separate entries in the source; they are usually repeats but may differ in a detail not shown here. Equal entries are not always repeated.

Chain of Mast/stem cell growth factor receptor Kit (Homo sapiens), P10721 [V560G] (P10721 whole entry V560G): as the sequence (P10721 whole entry D816V) above, with V560G, V816D counted along it
Chain of Leukocyte tyrosine kinase receptor (Homo sapiens) (P29376 whole entry): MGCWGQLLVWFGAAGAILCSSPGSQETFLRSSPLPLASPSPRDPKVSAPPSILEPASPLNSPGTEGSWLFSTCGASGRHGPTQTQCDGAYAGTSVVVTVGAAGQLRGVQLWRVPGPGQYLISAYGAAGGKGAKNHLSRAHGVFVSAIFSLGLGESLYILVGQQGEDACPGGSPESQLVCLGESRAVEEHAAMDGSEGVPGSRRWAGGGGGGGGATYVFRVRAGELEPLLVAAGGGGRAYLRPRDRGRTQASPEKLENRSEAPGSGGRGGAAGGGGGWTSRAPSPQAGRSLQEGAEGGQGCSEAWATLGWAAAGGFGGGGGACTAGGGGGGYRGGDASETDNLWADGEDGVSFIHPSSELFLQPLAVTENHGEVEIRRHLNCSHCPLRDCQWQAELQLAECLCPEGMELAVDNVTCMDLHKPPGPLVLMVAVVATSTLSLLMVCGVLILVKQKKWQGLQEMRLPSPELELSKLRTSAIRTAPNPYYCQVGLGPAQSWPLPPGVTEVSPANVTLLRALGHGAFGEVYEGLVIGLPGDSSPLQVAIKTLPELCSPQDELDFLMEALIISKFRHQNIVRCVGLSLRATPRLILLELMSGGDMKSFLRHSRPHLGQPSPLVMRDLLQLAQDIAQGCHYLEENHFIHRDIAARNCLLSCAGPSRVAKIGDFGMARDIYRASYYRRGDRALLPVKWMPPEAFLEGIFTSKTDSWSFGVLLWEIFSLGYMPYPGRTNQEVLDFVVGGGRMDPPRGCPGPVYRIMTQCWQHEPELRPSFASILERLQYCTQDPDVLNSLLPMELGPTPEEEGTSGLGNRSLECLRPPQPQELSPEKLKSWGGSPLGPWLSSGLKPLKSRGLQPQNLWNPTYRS
Chain of Mast/stem cell growth factor receptor Kit (Homo sapiens) (P10721 whole entry): as the sequence (P10721 whole entry D816V) above, with V816D counted along it

Turning to `CCS(=O)(=O)c1ccc(OC)c(Nc2ncc(-c3cccc(F)c3)o2)c1`, the inhibition (usually the drop in the measured response relative to a control, in per cent) was 6.38% in experiment [1]; 7.39% in experiment [2]; 10.4% in [3]; 3.25% in experiment [4]; 2.43% in experiment [5]; -1.97% in experiment [6]. In addition, the inhibition in experiment [7] came out at 0.45%; in experiment [8], 46.8%; in [9] it was 77%; in experiment [10], 74.7%; in [11] it was 97%; in experiment [12] it was 4.96%. In addition, the inhibition in [13] is 9.62%; in experiment [14], 19.7%; in experiment [15], 81.3%; in experiment [16], 0.05%; in experiment [17], 34.1%; in experiment [18], 20.4%. For the same molecule, the inhibition in experiment [19] is 64.1%; in [20], 7.85%.

For `CCCNc1cccc(-n2ncc3c(N/N=C/c4ccncc4)ncnc32)c1`, the inhibition in [1] is 10.8%; in experiment [2] it was 6.59%; in experiment [3], 11.7%; in experiment [4] it was 0.82%; in experiment [5], 14.7%; in [6] it was -1.09%. Also, the inhibition in experiment [7] was 8.21%; in [8], 17.3%; in [9], 64.9%; in experiment [10] it was 2.4%; in experiment [11] it was 23.7%; in experiment [12] it was -0.57%. Further, the inhibition in [13] turned out to be 9.89%; in experiment [14] it was 1.36%; in experiment [15], 5.45%; in experiment [16] it was 7.17%; in experiment [17] it was 13.4%; in experiment [18], 23.1%. For the same molecule, the inhibition in experiment [19] worked out at 68.3%; in [20], 1.2%.

In the case of `NS(=O)(=O)c1cccc(N/C=C2\C(=O)Nc3ccccc32)c1`, the inhibition is 3.54% in [1]; 2.83% in [2]; 6.08% in [3]; 1.37% in experiment [4]; 2.13% in [5]; -2% in experiment [6]. In addition, the inhibition in experiment [7] worked out at 0.9%; in experiment [8], 9.08%; in [9] it was 35.3%; in experiment [10], 16.4%; in experiment [11], 63.9%; in [12], 3.62%. In addition, the inhibition in experiment [13] is 2.43%; in experiment [14], 6.57%; in [15] it was 45.2%; in [16], -0.34%; in experiment [17], 8.83%; in experiment [18] it was 2.31%. Further, the figures for the inhibition in [19] and in [20] were 6.78% and 3.74%, respectively.

`CS(=O)(=O)CCNCc1ccc(-c2ccc3ncnc(Nc4ccc(OCc5ccccc5)cc4)c3c2)o1`: the inhibition in [1] was 2.16%; in experiment [2] it was 6.4%; in experiment [3] it was 5.72%; in experiment [4], 1.29%; in experiment [5] it was 0.35%; in [6], -2%. The inhibition in [7] was -1.45%; in [8], 3.83%; in experiment [9] it was 6.56%; in [10], 2.46%; in experiment [11] it was 8.96%; in experiment [12], 2.54%. The inhibition amounted to 2.47% in experiment [13]; 3.32% in experiment [14]; 4.61% in experiment [15]; 4.25% in experiment [16]; 1.48% in [17]; 4.19% in [18]. Moreover, the inhibition worked out at 22% in experiment [19] and 4.28% in experiment [20].

Turning to `FC(F)(F)CNc1nccc(-c2cnn3ncccc23)n1`, the inhibition is 1% in experiment [1]; 1.9% in experiment [2]; 2.18% in experiment [3]; 1.39% in experiment [4]; -0.82% in experiment [5]; -1.54% in experiment [6]. Also, the inhibition in [7] is -1.63%; in experiment [8] it was 2.14%; in [9] it was 4.88%; in experiment [10], 2.28%; in [11], 3.6%; in experiment [12], 0.88%. The inhibition in experiment [13] was 2.79%; in experiment [14], 0.67%; in [15], 0.91%; in [16], -2.94%; in experiment [17] it was 0.4%; in experiment [18], 1.7%. Besides, the inhibition in experiment [19] turned out to be 3.74%; in experiment [20], 2.72%.

As for `Nc1nccc(-c2c(-c3ccc(F)cc3)ncn2C2CCNCC2)n1`, the inhibition in [1] is -0.06% and 1.58%; in experiment [2] it was -5.03% and -2.79%; in experiment [3], 1.1% and 3.47%; in experiment [4] it was -1.85% and 0.8%; in [5], -1.57% and 1.93%; in experiment [6], 0.47% and 0.86%. In addition, the inhibition in experiment [7] is 2.72% and 2.66%; in experiment [8], -2.27% and 1.08%; in experiment [9], 2.47% and 2.78%; in [10], -3.74% and 1.54%; in experiment [11], -2.8% and 0.85%; in experiment [12], 13% and -2.76%. The inhibition in experiment [13] was 1.63% and 3.54%; in experiment [14], -2.81% and 0.49%; in experiment [15], -3.42% and -0.01%; in [16], 1.31% and 1.87%; in [17] it was 3.68% and 1.62%; in [18], 1.27% and 4.01%. In addition, the inhibition in experiment [19] is 14.3% and 17.1%; in experiment [20], -2.04% and 0.7%.

For the molecule `COc1ccc(-c2nn3ncccc3c2-c2ccnc(Nc3ccc(F)c(F)c3)n2)cc1`, the inhibition in experiment [1] is 3.13%; in experiment [2], 3.71%; in experiment [3], 14.6%; in experiment [4] it was 0.73%; in experiment [5], 1.18%; in experiment [6] it was -1.36%. For the same molecule, the inhibition in experiment [7] was found to be 0.8%; in [8], 6.9%; in experiment [9] it was 20.6%; in experiment [10] it was 7.56%; in experiment [11], 28.2%; in experiment [12], 6.57%. The inhibition in experiment [13] was 5.39%; in [14], 3.81%; in experiment [15] it was 11.5%; in [16] it was -0.18%; in [17] it was 4.13%; in experiment [18] it was 7.63%. The inhibition in experiment [19] turned out to be 39.1%; in experiment [20], 4.19%.

(Values after ChEMBL document CHEMBL1961873, “Compounds: GSK PKIS; Assays: Nanosyn kinase panel” (2012).)
